JMJD2A Tudor: qHTS Assay for Inhibitors of JMJD2A-Tudor Domain; Potency, µM (top dose mostly 114 µM), actives largely listed as inhibitors; Lysine-specific demethylase 4A (Homo sapiens), O75164; AID 504339, 2011; AlphaScreen JMJD2A-Tudor / H3K4me3 peptide binding; actives 4.4% (n = 390,000); further: nearly all actives have a fitted effect of over 50% in size
BAZ2B inh: qHTS Assay for Inhibitors of BAZ2B; Bromodomain adjacent to zinc finger domain protein 2B (Homo sapiens), Q9UIF8; AlphaScreen BAZ2B-H3K14Ac peptide displacement; Potency, µM (highest dose often 114 µM), most hits filed as inhibitors; actives 4.4% (n = 360,000); AID 504333, 2011; further: nearly all actives have a fitted effect of over 60% in size
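BAZ2B 50 nM plus b-H3(5-23)K14Ac 50 nM, PBS pH 7.4/0.01% Tween-20, 30 min RT; compound added (max 110 uM), 30 min RT; streptavidin donor/Ni-chelate acceptor beads 10 ug/mL final, 20 min dark; AlphaScreen read.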
G9a block: qHTS Assay for Inhibitors of Histone Lysine Methyltransferase G9a; actives 8.8% (n = 350,000); G9a H3K9 monomethylation, AlphaScreen, 2 h; Histone-lysine N-methyltransferase EHMT2 (Homo sapiens), Q96KQ7; Potency, µM (titrated, usually from 102 µM), most hits filed as inhibitors; further: nearly all actives have a fitted effect of over 75% in size
Target sequence (Q96KQ7 913-1193 limits assumed): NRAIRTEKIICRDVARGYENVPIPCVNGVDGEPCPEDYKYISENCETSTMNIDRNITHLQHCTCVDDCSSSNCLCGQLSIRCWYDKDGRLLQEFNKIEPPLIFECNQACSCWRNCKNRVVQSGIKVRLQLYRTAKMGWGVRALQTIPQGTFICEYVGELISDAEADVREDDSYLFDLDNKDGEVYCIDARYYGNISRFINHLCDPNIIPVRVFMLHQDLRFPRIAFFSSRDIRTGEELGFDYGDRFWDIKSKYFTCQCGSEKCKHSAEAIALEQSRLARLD
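Readings reflect AlphaScreen signal from monomethyl-H3K9 antibody detection. HMT at 20 nM; substrate b-H3K9 500 nM; cofactor SAM 20 uM; 2 h RT reaction; compounds tested as titrations in qHTS with 15 min preincubation.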
L3MBTL1 block: qHTS Assay for the Inhibitors of L3MBTL1; Lethal(3)malignant brain tumor-like protein 1 (Homo sapiens), Q9Y468; AlphaScreen L3MBTL1–H3K9me1 peptide binding; Potency, µM (highest dose often 57.1 µM), usual class: inhibitors; actives 0.66% (n = 230,000); AID 485360, 2010; further: nearly all actives have a fitted effect of over 60% in size
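L3MBTL1 (50 nM) pre-complexed 30 min with biotinylated H3(1-15)K9me1 peptide (75 nM), then compounds added for 30 min at room temperature; AlphaScreen streptavidin donor/nickel chelate acceptor beads (10 ug/mL final) read after 30 min dark incubation.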
HP1b binding inh: HTS for Inhibitors of HP1-beta Chromodomain Interactions with Methylated Histone Tails; Potency, µM (top dose mostly 114 µM), actives largely listed as inhibitors; actives 0.56% (n = 390,000); Chromobox protein homolog 1 (Homo sapiens), P83916; AID 540317, 2011; AlphaScreen HP1-beta / biotin-H3K9me3 peptide binding; further: nearly all actives have a fitted effect of over 70% in size
Target sequence (P83916 whole entry, looked up): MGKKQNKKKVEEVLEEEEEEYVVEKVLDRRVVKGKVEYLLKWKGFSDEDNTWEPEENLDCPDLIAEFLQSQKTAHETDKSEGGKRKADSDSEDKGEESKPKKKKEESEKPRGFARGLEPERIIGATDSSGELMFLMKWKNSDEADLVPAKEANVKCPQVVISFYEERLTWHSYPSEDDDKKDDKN
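AlphaScreen: HP1-beta (50 nM) preformed 30 min with biotin-H3(1-18)K9me3 peptide (50 nM) in PBS pH 7.4, 0.01% Tween-20. Compound added for 30 min at RT, then streptavidin donor/nickel chelate acceptor beads (10 ug/mL) for 30 min.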
Numbers stand for hits. In the library only some 11% were active in any assay of this set; here they are far more common. The call rests on the fitted dose curve; in most records, active means well fitted inhibition curve with a large enough effect; inconclusive means small, poorly fitted or top-dose-only effect; inactive means no such curve, though single readings can be large or run the other way.

Results for Cc1cc2c(cc1NC(=O)c1ccccc1C)n(C)c(=O)c(=O)n2C ?
JMJD2A Tudor: inactive; BAZ2B inh: inactive; G9a block: inactive; HP1b binding inh: inactive

What do the screens show for `O=C(c1ccccc1Cl)N1CCN(c2ncccn2)CC1`?
JMJD2A Tudor: inactive; HP1b binding inh: inactive

How did O=C(CCc1ccccc1)NNC(=O)COc1ccc(Br)cc1 do in these assays?
JMJD2A Tudor: 20µM; BAZ2B inh: inactive; G9a block: inactive; HP1b binding inh: 50.1µM

How did Cc1nnc(-c2cccc(Br)c2)c2cn(-c3cccc(Br)c3)nc12 do in these assays?
JMJD2A Tudor: inconclusive; BAZ2B inh: 56µM; G9a block: inconclusive; L3MBTL1 block: inactive; HP1b binding inh: inactive

Results for CCOC(=S)N/C(=N\S(=O)(=O)c1ccc(C)cc1)c1ccccc1 ?
JMJD2A Tudor: inactive; BAZ2B inh: inactive; G9a block: 7.9µM; L3MBTL1 block: inactive; HP1b binding inh: inconclusive

How did COc1cc(C(=S)N2CCOCC2)ccc1OC(=O)c1cc([N+](=O)[O-])cc([N+](=O)[O-])c1 do in these assays?
JMJD2A Tudor: inactive; BAZ2B inh: inactive; G9a block: 7.94µM; L3MBTL1 block: inactive; HP1b binding inh: inconclusive

How did COc1ccc(C(=O)/C=C/c2ccccc2)c(OC)c1 do in these assays?
JMJD2A Tudor: inactive; BAZ2B inh: inactive; G9a block: inactive; L3MBTL1 block: inactive; HP1b binding inh: inactive

How did Cc1c(C(=O)N(Cc2ccco2)Cc2ccccc2Cl)oc2ccc(F)cc12 do in these assays?
JMJD2A Tudor: inactive; BAZ2B inh: inactive; G9a block: inactive; HP1b binding inh: inactive

Results for CCOC(=O)c1c2c(n(C)c1C)C(=O)C(=O)c1ccc(Br)cc1-2 ?
JMJD2A Tudor: inactive; HP1b binding inh: inactive

What do the screens show for `O=C(NC1CCCCC1)c1cc(-c2ccccn2)nc2ccccc12`?
JMJD2A Tudor: inactive; BAZ2B inh: inactive; G9a block: 50µM; L3MBTL1 block: inactive; HP1b binding inh: inactive

Results for COc1ccc(C(C#N)=C2C=CC(=NO)C=C2)cc1 ?
JMJD2A Tudor: 16µM; BAZ2B inh: 14µM; G9a block: 2.2µM; HP1b binding inh: 40µM

Results for O=C(N/N=C/c1cccn1-c1cccc(C(=O)O)c1)Nc1ccccc1 ?
JMJD2A Tudor: inconclusive; BAZ2B inh: 79µM; G9a block: inactive; L3MBTL1 block: inconclusive; HP1b binding inh: inactive

Results for COc1ccc(C(=O)Oc2c(Sc3ccc(Cl)cc3)c(C)nn2C(C)(C)C)cc1OC ?
JMJD2A Tudor: inactive; BAZ2B inh: inactive; G9a block: inactive; HP1b binding inh: inactive

How did Cc1ccc(C)n1-c1nnc(N2CCCC(C(=O)NCc3ccc(Cl)cc3)C2)s1 (stereo not given) do in these assays?
JMJD2A Tudor: inactive; BAZ2B inh: inactive; G9a block: inactive; HP1b binding inh: inactive

Results for CCOC(=O)c1[nH]c2ccccc2c1NC(=O)c1ccccc1OC ?
JMJD2A Tudor: inactive; BAZ2B inh: 79µM; G9a block: inconclusive; HP1b binding inh: inactive

Results for CCC(=O)N1c2ccc(S(=O)(=O)CCC(=O)NCc3ccccc3OC)cc2CC1C (stereo not given) ?
JMJD2A Tudor: inactive; G9a block: inconclusive; HP1b binding inh: inactive

What do the screens show for `CCOC(=O)/C=C(\C)Sc1cc(O)c2ccccc2c1O`?
JMJD2A Tudor: 7.94µM; BAZ2B inh: 28.2µM; G9a block: 2.51µM; L3MBTL1 block: inconclusive; HP1b binding inh: 7.94µM

What do the screens show for `Cc1ccc(Nc2nc(N/N=C/c3c[nH]c4ccccc34)nc(N3CCOCC3)n2)cc1`?
JMJD2A Tudor: 44.7µM; BAZ2B inh: 44.7µM; G9a block: inconclusive; L3MBTL1 block: inactive; HP1b binding inh: inactive

Source: PubChem (National Center for Advancing Translational Sciences (NCATS))
